# esBAF inh: blocks esBAF chromatin remodeling in mouse ES cells; Bmi1-luciferase knock-in reporter, 24 h; 100% = twice the neutral-well signal; reporter increase, % at 12.5 µM; actives 2% (n = 350,000); AID 602393; in the data active = activation above about 40%; inconclusive = no clear call, values can overlap the other calls;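 also: a rise in the Bmi1 reporter signal indicates esBAF inhibition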
# Wnt act: activates Wnt/beta-catenin signaling in a reporter cell assay; activation, % at 9.35 µM; AID 743398; activator, plate reader; actives 1.2% (n = 300,000); in the data active = activation above about 30%, passing the limit was not always enough; inconclusive = no clear call, values can overlap the other calls
# MITF TRPM1 HTS: increases MITF-driven TRPM1 promoter luciferase signal | AID 588334 | activation, % at 12.5 µM | SK-MEL-5 TRPM1-promoter luciferase, 24 h; % of positive control, neutral wells = 0 | actives 0.75% (n = 300,000);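 active = mean activation of at least 80% with every replicate also reaching 80%; inconclusive = mean reaches 80% but some replicate falls short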
# FGF22 binding: shifts melting point of recombinant human FGF22 | AID 651658 | activity (Tm shift, normalised), % at 9.99 µM | actives 1.5% (n = 340,000) | Q9HCT0 | recombinant FGF22 thermal shift, SYPRO orange fluorescence; percent of sucrose octasulfate shift, DMSO zero;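 active = mean Tm shift, scaled 0 neutral to 100 positive control, at about 1.3% or above, every replicate too, limit read from the data; inconclusive = no clear call, values can overlap the other calls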
# Target sequence (Q9HCT0 whole entry, looked up): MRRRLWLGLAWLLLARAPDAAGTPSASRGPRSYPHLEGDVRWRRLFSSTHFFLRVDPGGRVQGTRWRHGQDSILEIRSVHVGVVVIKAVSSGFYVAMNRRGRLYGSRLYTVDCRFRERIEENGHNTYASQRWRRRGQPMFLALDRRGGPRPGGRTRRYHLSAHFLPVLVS
# SMARCA2 act: SMARCA2 function activation, primary screen | MG213 cells, MMTV-luciferase reporter, dexamethasone, overnight | activation, % at 9.1 µM | actives 1% (n = 370,000) | AID 652017; in the data active = activation above about 7.8%
# MLL AF4-AF9 inh: blocks AF4 peptide binding to human AF9; P42568; AlphaScreen, biotin-AF4 peptide binding to FLAG-AF9; inhibition, % at 10 µM; actives 0.47% (n = 350,000); AID 651704;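 active = every replicate reaching a set inhibition limit, whatever the replicate mean, cut at about 25% in these data; inconclusive = mean inhibition reaches that limit but some replicates miss it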
# Numbers stand for hits; i = inactive; ? = inconclusive; nt = not tested or not shown. An excerpt weighted towards active compounds, which were near 4.3% of everything screened.
SMILES,esBAF inh,Wnt act,MITF TRPM1 HTS,FGF22 binding,SMARCA2 act,MLL AF4-AF9 inh
Cc1cc(=O)oc2cc(NC(=O)c3ccccc3OC(F)F)ccc12,53,i,i,i,i,i
O=C(NCC[C@@H]1CC[C@H](NS(=O)(=O)c2cccc(F)c2)[C@H](CO)O1)C1CCC1,i,nt,nt,i,nt,i
COc1ccc(CN2C(=O)CS/C2=N/N=C/c2ccccc2)cc1,nt,i,nt,i,i,i
CCC(=O)N1C[C@@H](C)[C@@H](OC)CN(C)C(=O)c2ccc(NC(=O)Nc3cccc(F)c3)cc2OC[C@H]1C,i,nt,nt,i,nt,i
Nc1[nH]ncc1-c1ccc(Cl)cc1,nt,i,i,i,i,i
COc1cc(O)c(C(=O)/C=C/c2ccccc2)c(OC)c1,53.1,i,nt,i,i,i
CCN(Cc1ccccc1)S(=O)(=O)c1ccc2c(c1)NC(=O)CC(=O)N2,nt,i,i,44,i,i
COC(=O)/C(=C\c1cc(OC)c(OC)c(OC)c1)c1nc2ccccc2[nH]1,nt,i,i,43,i,i
Fc1cccc(Nc2ncnc3c2cnn3-c2ccccc2)c1,57,i,i,i,i,i
NCC[C@H]1CC[C@@H](NC(=O)Cc2ccncc2)[C@H](CO)O1,i,nt,nt,i,nt,i
NCC[C@H](O)C(=O)N[C@@H]1C[C@H](N)[C@@H](O[C@H]2O[C@H](CN)[C@@H](O)[C@H](O)[C@H]2O)[C@H](O)[C@H]1O[C@H]1O[C@H](CO)[C@@H](O)[C@H](N)[C@H]1O,i,i,i,i,i,62
COc1ccc2c3c(n(C)c2c1)[C@@H](CO)N(S(=O)(=O)c1ccc(C)cc1)CC31CN(C(=O)c2ccccn2)C1,nt,nt,nt,nt,nt,i
O=C(c1ccncc1)N1CC[C@@H]2[C@@H](CO)Nc3ccc(Br)cc3[C@@H]21,i,nt,nt,nt,nt,nt
C=CCNC(=O)c1cc2c(=O)n3ccccc3nc2s1,i,36,i,i,i,i
COc1ccc(/C=C/C(=O)c2ccccc2O)cc1,86.9,nt,140.7,nt,nt,nt
O=C(NCCc1ccccc1)c1cc(-c2ccco2)on1,i,141.3,i,i,i,i
O=S1(=O)c2c(cccc2N2CC[C@H](O)C2)OCCCN1C1CC1,nt,nt,nt,nt,i,nt
O=C(c1cccs1)n1cc(C(=S)N2CCOCC2)c2ccccc21,i,50,i,nt,i,nt
Cc1ccc(CNS(=O)(=O)c2ccccc2[N+](=O)[O-])cc1,nt,i,i,44,i,i
Cc1ccc(S(=O)(=O)N[C@@H]2CC[C@@H](CCn3cc(-c4cccc(F)c4)nn3)O[C@H]2CO)cc1,i,nt,nt,i,nt,i
C[C@@H]1CN([C@H](C)CO)C(=O)c2ccccc2-c2ccccc2CO[C@@H]1CN(C)Cc1cccc(C(=O)O)c1,i,nt,nt,i,nt,i
CCCOc1ccc(-c2c(=O)n(O)c3ccccc3[n+]2[O-])cc1,49.8,i,nt,i,i,i
CCCCN(C)CCCNC(=O)c1cn(CC)c2ccc(S(=O)(=O)N3CCc4ccccc4C3)cc2c1=O,nt,i,i,i,i,i
OC[C@H]1OC(Nc2ccc(N=Nc3ccccc3)cc2)[C@@H](O)[C@@H](O)[C@@H]1O (stereo partly drawn),nt,i,nt,i,i,i
COCCCn1c(SCC(=O)Nc2ccc(C(C)=O)cc2)nc2ccccc2c1=O,65.7,nt,nt,nt,i,nt
SMILES,esBAF inh,Wnt act,MITF TRPM1 HTS,FGF22 binding,SMARCA2 act,MLL AF4-AF9 inh
C[C@H]1CN([C@@H](C)CO)C(=O)c2cc(N(C)C)ccc2O[C@H]1CN(C)Cc1ccccc1,i,nt,nt,i,nt,i
O=c1[nH]c2c(=O)[nH]cnc2nc1-c1ccccc1,nt,i,nt,i,i,nt
CNC[C@H]1Oc2ccc(NS(=O)(=O)c3ccc(F)cc3)cc2CC(=O)N([C@@H](C)CO)C[C@@H]1C,i,nt,nt,i,nt,i
Cc1cccc(NC(=O)CN2C(=O)N/C(=C/c3cc(C)n(C(C)C)c3C)C2=O)c1,i,nt,i,i,i,i
Cn1cccc1CC(=O)NNC(=O)Nc1ccc(Cl)cc1,nt,i,i,44.4,i,i
Cc1ccc(-n2c(C)nnc2SCC(=O)NNC(=O)c2ccco2)cc1,nt,i,i,44,i,i
O=C(O)/C=C/C(=O)c1ccc(O)cc1,i,i,i,i,i,i
COc1ccccc1C#Cc1ccc2c(c1)[C@H]1[C@H](CCN1C(=O)c1ccc(F)cc1)[C@H](CO)N2,i,nt,nt,i,nt,i
CC(=O)N1[C@H](C(=O)N2CCCCC2)[C@@H](CO)[C@@H]2Cn3c(ccc(C4=CCCCC4)c3=O)[C@@H]21,i,nt,nt,i,nt,i
O=C(NCCCn1ccnc1)/C(=C/c1ccco1)NC(=O)c1cccs1,nt,i,i,1.4,i,i
C[C@H]1CN([C@@H](C)CO)S(=O)(=O)c2ccc(Br)cc2O[C@@H]1CN(C)C(=O)c1cnccn1,i,nt,nt,i,nt,i
CCOC(=O)c1cc2c(c(-c3cccc(C#CCN(C)C)c3)n1)[C@@H](CCO)N(S(=O)C(C)(C)C)C2 (stereo partly drawn),i,nt,nt,i,nt,i
COc1ccc(NC(=O)c2cnn(-c3ccccc3)c2C)c(OC)c1,i,i,i,i,i,i
CCCC#Cc1ccc([C@H]2[C@@H](CO)N3C(=O)CN(C(=O)Nc4ccccc4F)C[C@H]23)cc1,nt,nt,nt,nt,nt,i
Fc1ccccc1-c1nc2ccccc2[nH]1,nt,56,85,i,i,i
COc1cc(OC)c(C(=O)C=Cc2ccc(OC)c(OC)c2)c(OC)c1,i,i,i,i,i,i
CCc1ccccc1-n1c(SCC(=O)N2CCCC2)nc2[nH]ncc2c1=O,nt,i,i,43.7,i,i
O=C(NC(=S)Nc1nc(-c2ccc([N+](=O)[O-])cc2)cs1)c1ccco1,54,i,i,i,i,i
CC(=O)c1ccc(-n2c(SCC(=O)c3c[nH]c4ccccc34)nc3ccccc3c2=O)cc1,nt,44.8,i,i,i,i
COc1cc(C(=O)NC2CCCCC2)ccc1OCc1ccc(Cl)cc1Cl,nt,i,i,43,i,i
CC1(c2ccccc2)NC(=O)N(N)C1=O (stereo not drawn),i,i,i,43.0,i,i
O=C(O)c1cc(N/N=C/c2ccc(OCc3ccccc3)cc2)ccc1Cl,nt,i,i,i,i,i
COc1ccc2c3c([nH]c2c1)[C@H](CO)N(C(=O)Cc1ccccc1)CC31CCN(C(=O)Nc2ccccc2F)CC1,nt,nt,nt,i,nt,i
Cc1cc(C)c(C2C(C#N)=C(N)Oc3n[nH]c(C)c32)cc1CN1CCCC1 (stereo not drawn),i,i,i,i,7.9,i
Cc1ccc(NC(=O)CCC(=O)c2cccs2)cc1,i,41,nt,nt,i,nt
Fc1ccccc1NC(=S)N/N=C/c1ccccc1Br,60,nt,nt,nt,i,nt
NC(=O)c1cc2ccc(O)cc2oc1=Nc1ccccc1,i,i,i,nt,7.9,nt
Cc1noc(C)c1S(=O)(=O)N(C)C[C@@H]1OCc2cn(nn2)CCCC(=O)N([C@H](C)CO)C[C@@H]1C,i,nt,nt,i,nt,i
O=C(OCC(=O)N(Cc1ccccc1)Cc1ccccc1)c1cccc(O)c1,i,i,i,i,i,i

# Source: PubChem (several laboratories)
